Assay outcomes from PubChem.
The list is not random: actives were taken first. Their share in the collection is about 7.2%.
FMDV antiviral: blocks foot and mouth disease virus | 1.2% of 410,000 active | FMDV antiviral cell-based qHTS | Potency, µM (titrated, usually from 57.9 µM), without a hit: top-dose activity change, negative = inhibition, most hits filed as inhibitors; calls by dose curve; tested in HEK293T cells; note: read-out not given here; nearly all actives have a fitted effect of over 45% in size
Sm TGR block: inhibitors of Schistosoma mansoni thioredoxin glutathione reductase; Potency, µM (titrated, usually from 114 µM), for the others: at the highest dose activity change, negative = inhibition, hits mostly inhibitors; Q962Y6; 3% of 360,000 active; purified TGR, DTNB reduction, TNB absorbance 405 nm; AID 485364; note: nearly all actives have a fitted effect of over 60% in size
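First, TGR (20 nM dispensed) and NADPH were mixed with compound. Second, a 15 min room-temperature incubation followed. Third, further NADPH and then DTNB were added to start the reaction. Finally, TNB absorbance was monitored kinetically.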
LASV entry inh: blocks Lassa virus binding to or entry into cells; Lassa virus pseudotype entry inhibition, cell reporter; 1.2% of 300,000 active; Potency, µM (top dose mostly 37.9 µM), without a hit: at the top dose activity change, negative = inhibition, actives largely listed as inhibitors; calls by dose curve; tested in HEK293 cells; note: nearly all actives have a fitted effect of over 50% in size
RE007 growth inh: less growth of the S. pombe RE007 Vpr strain; S. pombe RE007 Vpr strain, BacTiter-Glo ATP luminescence, 24 h; Potency, µM (series often up to 92.2 µM), for inactives: top-dose activity change, negative = less growth, hits mostly inhibitors; 0.21% of 360,000 active; AID 651644; active = well fitted falling curve with a large enough effect; inconclusive = small, poorly fitted or top-dose-only effect; inactive = no such curve, though single readings can be large or run the other way; note: nearly all actives have a fitted effect of over 50% in size
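Fission yeast strain RE007, carrying one chromosomally integrated HIV-1 vpr copy, was seeded at OD 0.01 in PMG+AL medium with 23 nL pinned compound. After 24 h at 30 °C and 99% humidity, viability was read by BacTiter-Glo luminescence.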
MARV entry inh: blocks Marburg virus binding to or entry into cells; Potency, µM (doses to about 37.8 µM), inactives show at the highest dose activity change, negative = inhibition, hits mostly inhibitors; 1.8% of 300,000 active; Marburg virus pseudotyped entry inhibition, cell reporter; calls by dose curve; tested in HEK293 cells
HCV inh: blocks hepatitis C virus | Huh7.5.1 HCVcc-Cre infection, luciferase reporter, 44 h | Potency, µM (top dose mostly 41.8 µM), for inactives: top-dose activity change, negative = inhibition, hits mostly inhibitors | 3.4% of 340,000 active | AID 651820
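Reporter virus HCVcc-Cre (~0.5 moi) infects cells exposed to compound; seeding density 1,000 cells/well with 4 h settling beforehand. Luminescence, 15 sec read, taken 44 h post-infection following a 15 min RT substrate incubation.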
* marks the source's active call; other numbers are inactive results; u = inconclusive; x = no result shown; ! = a repeat was not active; [ ] = dose if it differs, or a comment. Unless noted, calls come from the whole dose curve; as a rule, active = well fitted curve in the direction sought with a large enough effect; inconclusive = small, poorly fitted or top-dose-only effect, or another doubt; inactive = no such curve, though single readings can be large; an effect the other way counts as inactive or inconclusive. % is set by controls: 0 for no effect and ±100 for the full control effect; potency is the fitted concentration of half-maximal effect.

SMILES	FMDV antiviral	Sm TGR block	LASV entry inh	RE007 growth inh	MARV entry inh	HCV inh
CC(=O)N1CCC2(CCCN(C(=O)Nc3cccc(C#N)c3)C2)CC1	-6.3%	x	x	x	x	x
COc1ccc(-c2nc(S(=O)(=O)c3ccc(Cl)cc3)c(N3CCCCCC3)o2)cc1	14.3%	22.4µM*	-7.5%[46.1 µM]	x	4.2%[46.1 µM]	x
CC=C(C)[C@H](O)C[Si](C)(C)c1ccccc1	x	x	x	x	-3.0%[14.2 µM]	x
Cc1csc2c(NC3CCN(Cc4ccccc4)CC3)ncnc12	-14.5%	9.8%	-13.7%[46.1 µM]	2.1%	2.82µM*	u
CC1(C)[C@H](C(=O)NC2CCCCCC2)CC[C@]1(C)C(=O)O	x	x	x	x	20.9%	x
Cc1ccc(C)c(S(=O)(=O)N2CCCCC2CCNC(=O)C(=O)NCc2ccccc2)c1 (configuration not stated)	-0.5%	-0.1%	-29.6%[46.1 µM]	21.0%	u	22.4µM*
CCOc1ccc(CN(C)C(=O)CCNC(=O)c2ccco2)cc1	1.9%	-4.6%	x	-4.0%	x	-1.3%
COc1ccc(-c2nc3c(C#N)c[nH]n3c2NC2CCCCC2)c(OC)c1	-6.9%	-12.3%	-24.5%[46.1 µM]	x	11.2%[46.1 µM]	x
N#CC1=C2Sc3ccccc3N2CCCC1=O	32.6%	1.7%	u	7.6%	11.6%	22.9%
O=C1C(=O)N(Cc2ccc(Cl)c(Cl)c2)c2ccccc21	-3.3%	x	x	x	x	x
CCc1ccccc1Nc1ncnc2ccccc12	-9.5%	8.3%	u	8.5%	-25.0%[46.1 µM]	u
Cc1cccc(CN2CCN(Cc3ccc(Cl)cc3)CC2)c1	u	-6.3%	u	28.9%	u	6.31µM*
CC(=O)c1cc(CN2CCCCC2)cc(OC(C)C)c1	-15.0%	-33.6%	3.8%	-10.0%	-40.2%	13.7%
CC1CCCCN1c1ncnc2ccccc12 (configuration not stated)	x	1.5%	u	-3.6%	u	u
CC1=NNC(=O)/C1=C\c1cn(-c2ccccc2)nc1-c1ccc(F)cc1	11.2µM*	-1.5%	u	2.5%	8.91µM*	4.47µM*
O=C1c2ccc([N+](=O)[O-])cc2S(=O)(=O)N1Cc1ccccc1	-13.3%	17.8µM*	u	u	u	-19.0%
Cc1ccc(CNC(=O)c2cn(C3CCCCC3)c(=O)c3c2c2ccccc2n3C)o1	u	10µM*	-28.1%	-4.6%	u	-0.9%
COc1ccccc1-c1cc(C(F)(F)F)nc(S(=O)(=O)CCCC(=O)N2CCOCC2)n1	22.4µM*	31.6µM*	12.6µM*	-3.1%	11.2µM*!	u
CCC1S/C(=N/S(=O)(=O)c2ccc(N)cc2)NC1=O (configuration not stated)	13.1%	x	0.7%	0.4%	u	21.1%
CCOC(=O)CSC1=C(C#N)[C@H](c2ccc(C)cc2)[C@H](C(=O)OC)C(=O)N1	x	x	x	x	-15.2%[46.1 µM]	x
O=C(NC(N1CCOCC1)C(Cl)(Cl)Cl)c1ccc(Br)cc1 (configuration not stated)	0.0%	u	u	0.8%	-14.8%[46.1 µM]	-2.2%
Cc1cccc(-c2nc(S(=O)(=O)c3ccccc3)c(N3CCOCC3)o2)c1	-7.4%	44.7µM*	3.9%	-2.8%	-12.6%[46.1 µM]	u
Cc1cccc(N2CCN(c3ncnc4c3cnn4-c3ccc(Cl)cc3)CC2C)c1 (configuration not stated)	31.6µM*	9.0%	-0.9%[46.1 µM]	x	x	x
Cc1cc(C(=O)Nc2ccc(Cl)cc2)c(C)n1-c1ccccc1	u	50.1µM*	u	-11.8%	1.12µM*	-23.4%
CCNC(=O)C1CC(=O)N(c2ccc(OCC)cc2)C1 (configuration not stated)	0.0%	-21.0%	u	14.2%	-1.9%	3.4%
SMILES	FMDV antiviral	Sm TGR block	LASV entry inh	RE007 growth inh	MARV entry inh	HCV inh
CC(C)(C)OC(=O)N1CC=C2C(C#N)=C(N)C(C#N)(C#N)[C@H](c3cccnc3)[C@H]2C1	0.0%	35.5µM*	-13.1%	13.7%	-0.1%	-3.2%
Cc1ccc(-n2ncc3c(N4CCCC(C)C4)ncnc32)c(C)c1 (configuration not stated)	-21.5%	-1.3%	x	14.1%	-0.1%	-19.6%
Cc1ccc(O)c(C(=O)c2cc(C#N)c3nc4ccccc4n3c2)c1	u	-13.3%	3.0%	-4.6%	-1.5%[46.1 µM]	5.01µM*
COc1cccc([C@H]2C(C(=O)c3cccs3)=C(O)C(=O)N2c2cc(C)on2)c1	x	x	x	x	13.0%	x
COC(=O)c1sc(=S)sc1C(=O)OC	x	-22.6%	-29.8%	31.6µM*	u	20.1%
CCOC(=O)c1c(C)[nH]c(C)c1S(=O)(=O)N1CCC(C(=O)Nc2ccc(OC)c(OC)c2)CC1	-12.5%	11.6%	u	x	x	x
Cc1cccc(C)c1NC(=O)CN1C(=O)c2cccc3cccc1c23	7.0%	1.1%	3.2%[46.1 µM]	x	x	x
COc1ccc(OC(C)C(=O)NCc2nc(-c3cccc(C)c3)no2)cc1 (configuration not stated)	0.0%	0.1%	u	x	-0.4%[46.1 µM]	x
c1ccc(CN2CCC(Nc3ncnc4sccc34)CC2)cc1	-14.0%	9.5%	-2.8%	-27.7%	-5.4%[46.1 µM]	-4.1%
Clc1ccc(CNC2CCN(Cc3ccccc3)CC2)cc1	-26.3%	4.2%	-17.9%[46.1 µM]	0.0%	10µM*	8.91µM*
CC(C)C(=O)N[C@@H]1CCCN1C(=O)C=Cc1ccccc1	x	x	-0.4%[14.3 µM]	x	-46.9%[14.2 µM]	x
CCOc1cc(CN2CCOCC2)cc(C(C)=O)c1	-6.7%	44.7µM*	22.5%	-13.6%	-1.2%	11.6%
COc1ccccc1OCC#CCN1CCOCC1	23.9%	11.2µM*	16.4%	-0.7%	-6.7%[14.2 µM]	-8.8%
Cc1ccnc(NC(=O)c2oc3ccccc3c2C)c1	-40.1%	3.5%	3.55µM*	-18.3%	u	u
Cc1ccc(OCc2nnc(-c3ccccc3)o2)cc1	8.7%	16.5%	29.8%[46.1 µM]	x	u	x
Cc1cc(OCCCCCNCCO)cc(C)c1Cl	-28.2%	3.1%[11.4 µM]	6.7%	-24.3%	u	12.6µM*
CCCCOC(=O)CSC1=C(C#N)C(c2ccc3c(c2)OCO3)CC(=O)N1 (configuration not stated)	-27.3%	3.3%	6.3%	u	7.4%	9.3%
COc1ccc(C(=O)C/C(=C\C(=O)c2ccc(C)cc2)c2ccccc2)cc1	-15.4%	6.7%	u	-2.7%	u	11.2µM*
COc1cc(OC)c(OC)cc1CN1CCN(Cc2cccc(F)c2)CC1	-10.6%	4.2%	x	59.5%	x	-8.8%
